These results are taken from PubChem BioAssay AID504636 (National Center for Advancing Translational Sciences (NCATS), 2011).

Hit rate of the full screen: of about 1,100 compounds, about 490 (45%) were called active. Inconclusive results (about 33%) are left out. Calls come from the whole dose curve. The set was probably picked from earlier hits. The full list was thinned out, with actives kept by preference.
Potency is the fitted concentration of half-maximal effect.

Chain of ATP-dependent 6-phosphofructokinase (Trypanosoma brucei brucei) (O15648 whole entry, looked up): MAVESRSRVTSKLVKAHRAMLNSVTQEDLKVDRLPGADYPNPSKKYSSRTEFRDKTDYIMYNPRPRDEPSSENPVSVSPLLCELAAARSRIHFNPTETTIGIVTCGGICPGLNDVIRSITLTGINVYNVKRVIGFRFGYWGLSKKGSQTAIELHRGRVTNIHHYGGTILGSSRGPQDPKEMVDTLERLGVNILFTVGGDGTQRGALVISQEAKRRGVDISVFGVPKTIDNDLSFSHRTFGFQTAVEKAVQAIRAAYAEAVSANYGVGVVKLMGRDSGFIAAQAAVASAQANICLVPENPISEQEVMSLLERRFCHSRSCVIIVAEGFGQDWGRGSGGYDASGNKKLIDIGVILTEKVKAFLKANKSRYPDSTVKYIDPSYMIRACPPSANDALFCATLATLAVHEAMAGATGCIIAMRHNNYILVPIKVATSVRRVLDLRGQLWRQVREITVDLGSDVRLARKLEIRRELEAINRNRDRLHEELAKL

This assay has as its target ATP-dependent 6-phosphofructokinase (Trypanosoma brucei brucei) (UniProt O15648). In words: Tb PFK orthogonal confirmatory assay using ATP depletion (Kinase-Glo Plus) as an alternative measure of Tb PFK activity: Hit Validation. Note: nearly all actives have a fitted effect of over 60% in size. To be noted: Tb PFK enzyme, Kinase-Glo Plus luminescence; series mostly up to 57.5 µM. From the text:
Various species of the protozoan family Trypanosomatidae are responsible for a range of serious human diseases in tropical and subtropical areas of the world. […] Many of the disorders caused by trypanosomatids are fatal if left untreated, but most currently used drugs are inefficient and toxic.
Oxidative metabolism involving the mitochondrial tricarboxylic acid cycle and oxidative phosphorylation are repressed in these parasites, and recent RNA interference (RNAi) experiments have shown that even partial depletion of certain individual glycolytic enzymes can lead to the death of cultured parasites. One such glycolytic enzyme, phosphofructokinase (PFK), catalyzes the formation of fructose-1,6-bisphosphate (F1,6BP) and ADP from fructose-6-phosphate (F6P) and ATP, and in many metabolic circumstances makes an important contribution to the control of flux through the glycolytic pathway. As a specific glycolytic target, PFK is particularly attractive as it catalyzes the first irreversible step in glycolysis, and structural and kinetic studies have shown very substantial and essential differences from corresponding host enzymes, allowing for the discovery of parasite-selective inhibitors.
The primary qHTS data of T. brucei PFK and ADP-Glo confirmatory data are available in PubChem (AIDs: 485367 and 485368). A luminescent secondary assay was also performed that used luciferase-based nucleotide detection (Kinase-Glo Plus, Promega) similar to the qHTS, but which used ATP (rather than ADP) concentration as an alternate measure of T. brucei PFK activity. The assay measures substrate depletion (ATP) rather than product formation (ADP), coupled to an identical manner of luciferase-based signal detection. As such, compounds which truly act on T. brucei PFK produce a change in signal in the opposite direction of the primary qHTS assay, while compounds which affect the final luciferase reaction produce signal changes in identical directions. Compounds were screened as a concentration-titration series that ranged from 57uM to 0.7nM.
1. Verlinde, C.L., et al., Glycolysis as a target for the design of new anti-trypanosome drugs. Drug Resist Updat, 2001. 4(1): p. 50-65.
2. Albert, M.A., et al., Experimental and in silico analyses of glycolytic flux control in bloodstream form Trypanosoma brucei. J Biol Chem, 2005. 280(31): p. 28306-15.
3. […] J Mol Biol, 2009. 385(5): p. 1519-33.
NIH Molecular Libraries Probe Production Network [MLPCN]
NIH Chemical Genomics Center [NCGC]
PI Name: Dr. Malcolm Walkinshaw
Substrate buffer was dispensed into white, solid 1536-well plates at 3ul/well in 0.1M triethanolamine (TEA) buffer, pH 8.0, containing final concentrations of 5 mM MgCl2, 0.01% Tween20, 0.5 mM fructose-6-phosphate (F6P) and 0.1mM ATP. Then, 23nl of compounds or DMSO were delivered to each well using a pin tool. One ul T. brucei PFK (0.1M TEA, 0.01% Tween20, 0.1% bovine serum albumin (BSA) and 1.25nM PFK, final concentrations) was then dispensed, and plates were incubated at room temperature for 45 min. The luminescent detection reagent, Kinase-Glo Plus (Promega), was then added at 2ul/well and incubated for ten minutes at room temperature. The plates were measured on a ViewLux plate reader for luminescent signal using a clear filter with a one second exposure. The %Activity was determined from the corrected luminescence values. As no specific T. brucei PFK inhibitors have been identified in the literature, 1x (1.25nM) and 0x PFK enzyme controls (untreated) were included to normalize %Activity of identified inhibitors; 0x enzyme values corresponded to 100%Activity (full inhibition), while 1x PFK enzyme values were used to normalize 0% Activity (no inhibition). The Kinase-Glo Plus protocol varies from the primary screen in that it measures ATP, rather than ADP, concentration, and thus provides a measure of substrate depletion, rather than of product formation.
[…]
In general terms: Kinase-Glo measures the ATP left after a reaction by luminescence.
Regarding `O=c1[nH]c2ccccc2n2c(-c3ccccc3)nnc12`, the Potency is 6.01 µM (active).
Regarding `O=[N+]([O-])c1c(NCCO)cc(Sc2nc3ccccc3s2)c2nonc12`, the Potency was 0.601 µM (active).
Next, `O=C1CSC(=S)N1/N=C/c1ccc(O)c([N+](=O)[O-])c1`: “inactive”; `Cc1c(C)c2ccc(OCC(=O)N3CCN(c4cccc(Cl)c4)CC3)cc2oc1=O`: 4.78 µM (active).
With `O=C(CSc1nc(O)c(Cc2ccccc2)c(=O)[nH]1)Nc1nc2c(s1)CCCC2`, the Potency is 6.75 µM (active).
Next, `O=C1CSC(=S)N1c1ccc(Cl)c(Cl)c1`: “inactive”.
For `C=CC1=C(C(=O)O)N2C(=O)[C@@H](NC(=O)/C(=N\OCC(=O)O)c3csc(N)n3)[C@H]2SC1` the value was 2.69 µM (active).
`Cc1nc(N)nc(SCc2ccc([N+](=O)[O-])cc2)c1N`: the Potency was 10.7 µM (active).
As to `C/C=C\C=C\C(=O)N1CC2(CC(c3cccc(NC(=O)/C(C)=C\C)c3)=NO2)C[C@H]1C(N)=O` (stereo partly specified), the Potency is 9.53 µM (active).
For `Cn1ccc(=Nc2ccc(NC(=O)c3ccc(N=c4ccn(C)c5ccc([N+](=O)[O-])cc45)cc3)cc2)cc1`, the Potency entry is “inactive”.
As to `Nc1nc(SCc2ccc([N+](=O)[O-])cc2)c2ncn(C3OC(CO)C(O)C3O)c2n1` (stereo unspecified), the Potency is 23.9 µM (active).
As to `N#Cc1cccc(CSc2ncnc(N)n2)c1`, the Potency is 13.5 µM (active).
With `Cc1ccc(C)c(-c2nnc(NC(=O)CS(=O)(=O)c3ccccc3)o2)c1`, the Potency entry was “inactive”.
Next, `Cn1sc(=O)c2cc(S(=O)(=O)NC3CC3)ccc21`: 7.57 µM (active); `O=C(NCc1ccc(Cl)c(Cl)c1)c1cccnc1`: 13.5 µM (active).
Next, `CCOc1cccc(/C=N/N2C(=O)CSC2=S)c1O`: 30.1 µM (active); `CCn1nc(C(=O)NNS(=O)(=O)c2cc(/C=C/C(=O)O)cc(OC)c2OC)c2ccccc2c1=O`: “inactive”; `C=C(C)C(=O)Nc1cccc(C2=NOC3(C2)C[C@H](C(N)=O)N(C(=O)C(c2ccccc2)c2ccccc2)C3)c1` (stereo partly specified): 1.51 µM (active).
Next, `Cc1nn(Cc2ccc(Cl)c(Cl)c2)c(C)c1NC(=O)c1cc(C2CC2)on1`: 5.36 µM (active); `O=c1ccnc(Nc2ccc(Cl)cc2)[nH]1`: 21.3 µM (active).
In the case of `COC(=O)c1[nH]c2ccccc2c1NC(=O)CN1CCCc2ccccc21`, the Potency result was “inactive”.
Take `O=c1[nH]c(=S)[nH]c2[nH]c(=S)[nH]c12`: the Potency is 1.35 µM (active).
For `O=C(Cc1ccc([N+](=O)[O-])cc1)N/N=C/c1ccco1` the value was 19 µM (active).
For `Cc1cccc(-n2c(N)c(C(=O)N3CCN(C)CC3)sc2=S)c1`, the Potency is 6.01 µM (active).
Next, `O=[N+]([O-])/C=C/c1ccc2c(ccn2Cc2ccccc2)c1`: 10.7 µM (active); `CC(C)(C)c1nnc(NC(=O)C2c3ccccc3Oc3ccccc32)s1`: 19 µM (active); `Cn1nnnc1NCc1ccc(Cl)c(Cl)c1`: 10.7 µM (active).
For `Cc1ccc(-c2nn(-c3ccccc3)cc2/C=C2\SC(=S)N(CCCCCC(=O)O)C2=O)o1` the value was 9.53 µM (active); for `COC(=O)CC(=O)N1CCN(c2ccc(Cl)c(Cl)c2)CC1`, 23.9 µM (active); for `COc1ccc(N/C=C(\C2OC(=O)c3ccccc32)[N+](=O)[O-])cc1` (stereo unspecified), “inactive”.
For `OC(CNCc1ccc(Cl)c(Cl)c1)c1ccccc1` (stereo unspecified) the value was 21.3 µM (active); for `OCCN1CCN(C(=S)c2ccc(-c3ccccc3)cc2)CC1`, 9.53 µM (active); for `N/C(=N\OC(=O)Nc1ccc(Cl)c(Cl)c1)c1ncc(C(F)(F)F)cc1Cl`, 26.9 µM (active).
Consider `Cc1ccc(NC(=O)c2cc(-c3ccc(C)o3)nc3ccccc23)nc1`, for which the Potency was 6.75 µM (active).
Next, `FC(F)(F)C1CCCN(c2nsc3ccccc23)C1` (stereo unspecified): 2.69 µM (active).
Take `CCc1ccc(NC(=O)C(=O)NNC(=O)c2cccs2)cc1`: the Potency entry was “inactive”.
